Data: PubChem BioAssay (Tox21)
Records with an inconclusive call do not appear. Values without a mark were called inactive. Activity calls are given as the source filed them. Calls follow the shape of the dose curve; as a rule, active = well fitted inhibition curve with a large enough effect in the signal ratio in the repeat runs, with a control signal flat; inconclusive = weak or mixed curves, or effect the other way; inactive = flat fitted curve, though single readings scatter; the % refers to the signal ratio.

Molecular target: D(2) dopamine receptor (Homo sapiens) (UniProt P14416)
Sequence (P14416 whole entry, looked up): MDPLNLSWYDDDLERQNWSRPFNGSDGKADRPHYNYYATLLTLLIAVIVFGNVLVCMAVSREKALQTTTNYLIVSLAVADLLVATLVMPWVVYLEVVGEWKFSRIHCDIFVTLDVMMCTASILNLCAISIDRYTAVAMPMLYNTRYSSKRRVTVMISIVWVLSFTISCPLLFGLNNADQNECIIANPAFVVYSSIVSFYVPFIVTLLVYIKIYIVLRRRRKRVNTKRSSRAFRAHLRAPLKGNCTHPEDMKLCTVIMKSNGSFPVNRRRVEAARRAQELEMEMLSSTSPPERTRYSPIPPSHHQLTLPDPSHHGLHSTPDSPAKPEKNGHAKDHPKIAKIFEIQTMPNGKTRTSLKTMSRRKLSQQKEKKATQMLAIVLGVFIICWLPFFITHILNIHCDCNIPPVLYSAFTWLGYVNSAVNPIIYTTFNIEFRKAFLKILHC
Experiment: Dopamine D2 receptor (DRD2) small molecule antagonists, cell-based qHTS assay (AID 1963595)
Details: HEK293-DRD2 cAMP HTRF antagonist mode; series mostly up to 92.4 µM; activity change, negative = inhibition: at the top concentration
From the text: National Center for Advancing Translational Sciences [NCATS]
Division of Preclinical Innovation [DPI]
U.S. Environmental Protection Agency [EPA]
National Institutes of Environmental Health Sciences [NIEHS]
National Toxicology Program [NTP]
U.S. Food and Drug Administration [FDA]
DRD2 is the D2 subtype of the dopamine receptor, which is coupled to Gi subtype of G protein-coupled receptor. This G protein-coupled receptor inhibits adenylyl cyclase activity. The DRD2-HEK293 cell line stably expressing D2 dopamine receptor can be used for screening agonists and antagonists of interactions between D2 and its ligands. The Hek293-DRD2 cAMP assay is based on HTRF technology. It measures changes of cAMP accumulation in response to Gi coupled GPCR activation or inhibition.
Tox21 Assay Protocol Summary:
DRD2-Hek293 cells were dispensed at 600 cells/3uL/well in 1536-well white plates using a Multidrop Dispenser. After the assay plates were incubated at a 37 C/5% CO2 incubator for 24 h, 1 uL of Ro20-1724 at final concentration of 0.1 mM was transferred to the assay plate by a Flying Reagent Dispenser. Following Ro20-1724 addition, 23 nL of compound dissolved in DMSO, positive controls or DMSO only was added to the assay plates via Wako pintool station. The assay plates were incubated at room temperature for 10 min. Next, 1 uL of mixture of NKH477 (final concentration at 200 nM) and quinpirole (final concentration at 12 nM) was added into the plates. After the assay plates were incubated at room temperature for an additional 30 min, 2.5 ul/well of cAMP-d2 and 2.5 ul/well of anti-cAMP-cryptate were added respectively into the assay plates using a Flying Reagent Dispenser. The plates were incubated at room temperature for 1 h. The fluorescence intensity in the plates was measured at 340 nm excitation and 665 & 620 nm emission by an Envision plate reader.
% is scaled to controls: 0 for no effect and ±100 for the full control effect; potency is read from the fitted curve at half-maximal effect.

Row | Compound | activity change, negative = inhibition | Potency
1 | C[N+](C)(C)CC(O)CC(=O)[O-] (stereo not given) | 0.227% [at 42.5 µM] | 
2 | CC(=O)CC(c1ccc([N+](=O)[O-])cc1)c1c(O)c2ccccc2oc1=O (stereo not given) | 3.78% [at 42.5 µM] | 
3 | CCN1CCN(c2cc(-c3ccc(F)cc3)c3c(n2)CCCCCC3)CC1 |  | 32.6 nM (active)
4 | CCCCC/C=C/CC1CC(=O)OC1=O (stereo not given) | 1.4% | 
5 | CC(C)NCC(O)c1ccc(NS(C)(=O)=O)cc1 (stereo not given) | 3.53% | 
6 | CCCCCCCCCCC(=O)O | 1.44% | 
7 | CN1CCN(c2cc3c(cc2F)c(=O)c(C(=O)O)cn3-c2ccc(F)cc2)CC1 | 2.3% [at 42.5 µM] | 
8 | CC(C)CCCCCCc1ccc(OCCOCCO)cc1 | -0.113% | 
9 | Cc1cc(O)ccc1N | 0.279% | 
10 | Cc1nc(C2CCCCC2)c(-c2ccc(S(N)(=O)=O)c(F)c2)o1 | -2.81% [at 42.5 µM] | 
11 | CCCCC(CC)COC(=O)COc1ccc(Cl)cc1Cl (stereo not given) | -5.35% | 
12 | C=CC/C=C/C/C=C/C/C=C/C | -4.38% | 
13 | CCC(C)c1cc([N+](=O)[O-])cc([N+](=O)[O-])c1OC(=O)OC(C)C (stereo not given) | -11.4% | 
14 | NS(=O)(=O)c1cc2c(cc1Cl)NC(C(Cl)Cl)NS2(=O)=O (stereo not given) | 5.99% [at 42.5 µM] | 
15 | S=c1[nH][nH]c(=S)s1 | 3.17% | 
16 | CC(C)=CCC/C(C)=C\C#N | -4.34% | 
17 | CC(=O)C(C)=O | 2.61% | 
18 | c1ccc(C[P+](c2ccccc2)(c2ccccc2)c2ccccc2)cc1 | -11.1% | 
19 | Cc1c(Cl)cccc1Nc1ccccc1C(=O)O | 5.63% [at 42.5 µM] | 
20 | O=C(NCCCN1CCOCC1)c1ccc(Cl)cc1 | -0.941% [at 42.5 µM] | 

Row | Compound | activity change, negative = inhibition | Potency
21 | Nc1ccc(C(=O)NCC(=O)O)cc1 | 5.41% [at 42.5 µM] | 
22 | O=C1CCCCCCCCCCC(=O)OCCO1 | -0.981% | 
23 | CCOC(=O)c1cnc2c(cnn2CC)c1NN=C(C)C | 0.97% [at 42.5 µM] | 
24 | SC1CCCCC1 | -3.5% | 
25 | CCCC(=O)OCOC(=O)C1=C(C)NC(C)=C(C(=O)OC)C1c1cccc(Cl)c1Cl (stereo not given) | -4.1% [at 42.5 µM] | 
26 | C=COC(=O)C(C)(CC)CCC(C)C (stereo not given) | 13.2% | 
27 | CCOc1cc(N)c(Cl)cc1C(=O)NCC1CN(Cc2ccc(F)cc2)CCO1 (stereo not given) | -19.6% [at 42.5 µM] | 
28 | CC(C)CCCC(C)NCCC(C)C (stereo not given) | 19.4% [at 42.5 µM] | 
29 | O[C@@H]1CO[C@H]2[C@@H]1OC[C@@H]2O | -0.0662% [at 42.5 µM] | 
30 | O=C1c2ccccc2C(=O)C1c1ccccc1 | 12.7% [at 42.5 µM] | 
31 | CCCCN(CCCC)C(=O)N(CCCC)CCCC | 16.8% | 
32 | CCOc1nc2cccc(C(=O)O)c2n1Cc1ccc(-c2ccccc2-c2nn[nH]n2)cc1 | -2.14% [at 42.5 µM] | 
33 | CCCCCCCCCCOC(C)=O | 12.1% | 
34 | O=C(O)/C=C/c1ccc(/C=C/C(=O)O)cc1 | 10.4% [at 42.5 µM] | 
35 | CC(=O)OC[C@H]1O[C@@H](n2ncc(=O)[nH]c2=O)[C@H](OC(C)=O)[C@@H]1OC(C)=O | -0.159% [at 42.5 µM] | 
36 | Cn1c(N)c(N=O)c(=O)n(C)c1=O | 0.685% | 
37 | C/C=C/C(=O)Oc1c(CCCCCC(C)C)cc([N+](=O)[O-])cc1[N+](=O)[O-] | 2.93% | 
38 | CCCCCCCCCI | 6.07% | 
39 | O=C(O)Cc1c(Cl)ccc(Cl)c1Cl | 5.74% | 
40 | CCCCCCC(O)CO (stereo not given) | -0.849% | 
